Assay outcomes (PubChem BioAssay)
Shiga inhibitor = Shiga toxin inhibition; Vero cells, Shiga toxin protein synthesis inhibition reporter; inhibition, % at 38.7 µM; 290,000 tested, 9.2% active; AID 2315; in the data active = inhibition mostly above about 28%, no sharp cut-off; inactive = mostly below about 43%; note: 0% is about no effect
HCV inh = blocks hepatitis C virus; Huh7.5.1 HCVcc-Cre infection, luciferase reporter, 44 h; Potency, µM (top dose mostly 41.8 µM), for inactives: at the top dose activity change, negative = inhibition, usual class: inhibitors; 340,000 tested, 3.4% active; AID 651820; note: potency is the fitted concentration of half-maximal effect; % is set by controls: 0 for no effect and ±100 for the full control effect
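Luciferase read-out (15 sec integration) after a 15 min room-temperature substrate step quantifies HCVcc-Cre infection. Cells, 1,000 per well, had compound added 4 h post-plating, then virus at ~0.5 moi, and were cultured 44 h.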
Cycloheximide cs = affects cycloheximide protein synthesis inhibition readout, counter-screen | 300,000 tested, 12% active | cell reporter, cycloheximide protein synthesis inhibition counterscreen | max response, %; in the data active = max response mostly above about 13%, no sharp cut-off; inactive = mostly below about 14%; note: read at 38.3 µM for the half of the compounds with a filed dose; 0% is about no effect
HCMV inh = inhibitors of human cytomegalovirus. 410,000 tested, 4.5% active. activity change, negative = inhibition, % at 57.5 µM. HFF cells, HCMV-luciferase reporter, 72 h; stronger effect = lower value; in the data active = activity change below about -60%; inconclusive = no clear call, values can overlap the other calls; inactive = above about -39%; note: % is set by controls: 0 for no effect and ±100 for the full control effect
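Two compound doses tested in HFFs infected with HCMV-luciferase, MOI 1 PFU/cell, 72 h at 37C. Lysate luminescence read with OneGlo; data normalized against buffer-only and 10uM Salinomycin inhibitor controls.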
Pf growth 48h = inhibits P. falciparum growth in the first generation, 48 h | Potency, µM (series often up to 28.7 µM), without a hit: at the highest dose activity change, negative = inhibition, actives largely listed as inhibitors | P. falciparum luciferase growth in erythrocytes, 48 h | 310,000 tested, 5.9% active; note: potency is the fitted concentration of half-maximal effect; % is set by controls: 0 for no effect and ±100 for the full control effect
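In quantitative HTS format, infected erythrocytes bearing luciferase-reporter parasites were treated for a single generation at 37 C. Luminescence after adding detection reagent served as the growth measure.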
Pf growth 96h = inhibits malaria parasite growth, 96 h | P. falciparum luciferase reporter growth, 96 h | Potency, µM (top dose mostly 28.7 µM), for the others: at the highest dose activity change, negative = inhibition, hits mostly inhibitors | 320,000 tested, 6.9% active; note: potency is the fitted concentration of half-maximal effect; % is set by controls: 0 for no effect and ±100 for the full control effect
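Two-generation exposure (96 h) targets delayed-death phenotype. Reporter parasites carrying integrated firefly luciferase, in red cells at 2% hematocrit and 0.05% parasitemia final, kept at 37 C, 5% CO2; luminescence loss indicates inhibition.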
* = called active by the depositor; i = inactive; ? = inconclusive; nt = not tested or not shown; + = active, no number; [ ] = another dose, or the depositor's remark. A selection: hits, their analogues and other compounds. The true share with any hit is near 21%. Unless noted, calls come from the whole dose curve; as a rule, active = well fitted inhibition curve with a large enough effect; inconclusive = small, poorly fitted or top-dose-only effect, or another doubt; inactive = no such curve, though single readings can be large or run the other way.

SMILES | Shiga inhibitor | HCV inh | Cycloheximide cs | HCMV inh | Pf growth 48h | Pf growth 96h
O=C(Nc1ccc2c(c1)OCO2)C1CCCN(S(=O)(=O)c2cccs2)C1 (stereo unspecified) | 0 | -21% | 2 | nt | 42% | ?
COc1ccc(C)cc1-n1cnc2cc(C(=O)NC3CCCC3)ccc21 | nt | nt | nt | -18 | nt | nt
CN(CCc1ccccn1)C(=O)Nc1ccc(F)cc1 | 3 | 3% | -5 | 29 | 9% | -11%
COc1ccc(CCN2CCCC(CN(C)C(=O)c3cc(C)oc3C)C2)cc1 (stereo unspecified) | 91* | -20% | 69* | -35 | 44% | 35%
CSc1nc(NC2CCCC2)c([N+](=O)[O-])c(NC2CCCC2)n1 | 13 | nt | 7 | nt | nt | nt
Cc1cccc([C@@H]2[C@@H]3C(=O)N(Cc4ccccc4)C(=O)[C@@H]3[C@]3(Cc4ccccc4)C(=O)N(c4cccc(F)c4)C(=O)N23)c1 | nt | -13% | nt | -21 | ? | ?
Cc1ccc(CNC(=O)CC(C)S(=O)(=O)c2ccc3c(c2)NC(=O)CO3)cc1 (stereo unspecified) | -7 | -3% | -2 | 0 | 6% | 9.3µM*
Cc1ccc2oc(C(=O)N(C)Cc3ccon3)c(C)c2c1 | 47* | -9% | 54* | 76 | 87% | -17%
COc1ccc(C(=O)Nc2ccc3ccccc3n2)c(OC)c1OC | 74* | ? | 51* | -35 | 34% | 114%
Cc1ccc(NC(=O)C2(NC(=O)c3ccccn3)CCCCC2)cc1Br | 8 | 2% | 6 | 4 | ? | ?
Cc1ccc(/C(N)=N/OC(=O)Cc2ccccc2)cc1 | 54* | 12% | 53* | -37 | 103% | 6%
CCc1cccc(CC)c1NC(=O)CCCSc1nc2ccccc2s1 | -20 | -13% | 4 | ? | ? | ?
COc1ccccc1-n1c(SC(C)C(=O)NCC2CCCO2)nc2cc(Cl)ccc2c1=O (stereo unspecified) | nt | ? | nt | -15 | 13µM* | ?
Cc1ccc(S(=O)(=O)N2CCN(C(=O)CN3C(=O)NC(C)(c4ccc5ccccc5c4)C3=O)CC2)cc1 (stereo unspecified) | nt | ? | nt | -29 | nt | nt
O=C(NC(=S)Nc1cccnc1Cl)c1ccc(Cl)cc1 | 114* | 6% | 50* | 74 | 46% | -5%
Cc1cc(C(=O)NNC(=S)NCC(C)C)cs1 | 8 | 28% | -4 | 119 | 47% | 18%
COc1ccc(S(=O)(=O)N2CCC(Nc3ccccc3Cl)CC2)cc1 | -6 | nt | -1 | -15 | 19% | ?
COc1cc(C(=O)NCC(=O)N/N=C/c2cccc(OC(=O)c3ccco3)c2)cc(OC)c1OC | 56 | 5% | 15* | -11 | 16% | ?
CC(=O)Nc1ccc(-c2sc(Nc3cccc4ccccc34)n[n+]2-c2ccccc2)cc1 | -3 | 1% | -2 | 17 | 35% | 41%
Cc1cc(NC(=O)CSc2nc(C)c(C)n2CC(C)C)no1 | nt | -1% | nt | -37 | nt | nt
CCN(CC)CCCn1c2c(c(SCC(=O)Nc3nccs3)nc1=O)CCC2 | nt | -5% | nt | 1 | -4% | -9%
COc1ccc(C(=O)Nc2ccc3c4c(cccc24)CC3)cc1 | 73 | ? | 32* | 31 | 10% | 61%
COc1ccc(S(=O)(=O)N(Cc2ccccc2)Cc2nc3ccccc3c(=O)[nH]2)cc1 | 3 | ? | -2 | -100* | ? | 22%
COc1ccc2[nH]c(-c3ccc(F)cc3F)cc(=O)c2c1 | + | nt | 26* | nt | nt | nt
COc1cccc(OC)c1C(=O)NNC(=O)c1cccnc1 | -15 | 19% | 18* | 23 | 39% | 29%
SMILES | Shiga inhibitor | HCV inh | Cycloheximide cs | HCMV inh | Pf growth 48h | Pf growth 96h
Cc1ccc2c(Cl)c(C(=O)Nc3cccnc3)sc2c1 | 126* | ? | 58* | -16 | 16% | 32%
COc1ccc(/C=N/Nc2ccc([N+](=O)[O-])cc2)cc1Cn1cc([N+](=O)[O-])cn1 | 43 | ? | 11* | -7 | 7% | nt
CC(C)c1ccc(NC(=O)COc2nncc3ccccc23)cc1 | 43* | 1% | 24* | -1 | -1% | 2%
CC1CC(=O)c2ccccc2C1C (stereo unspecified) | nt | 6% | nt | -8 | nt | nt
Cc1ccccc1NC(=O)CN1C(=S)NC(C)(C)CC1C (stereo unspecified) | -6 | 12% | -2 | -4 | 10% | ?
CCc1ccccc1-n1c(SCC(=O)N2CCCC2)nc2[nH]ncc2c1=O | -11 | 3% | 6 | -39 | 1% | ?
CC(/C=N/NC(=O)c1ccc2nc(C)[nH]c2c1)=C\c1ccccc1 | 16 | -19% | 14 | -16 | 33% | ?
Cc1ccc(CNc2nc(NCc3ccccc3)nc3ccsc23)c(C)c1 | nt | nt | nt | -63* | nt | nt
Cc1nc2c(c(=O)n1CCC(C)C)c1nc3ccccc3nc1n2Cc1ccc2c(c1)OCO2 | -5 | 6% | -4 | nt | 4% | -57%
COc1ccc(NC(=O)c2ccc3c(c2)c(C)c(C)n3Cc2ccc(F)cc2)c(OC)c1 | nt | nt | nt | + | nt | nt
N#Cc1cc2ccccc2nc1SCC(=O)Nc1ccc(S(=O)(=O)N2CCCC2)cc1 | 6 | nt | -1 | ? | 9.3µM* | ?
Cc1ccc(C2=NN(C(=O)c3ccccc3F)C(c3ccccc3F)C2)cc1 (stereo unspecified) | -2 | -46% | 3 | -10 | 4.1µM* | -42%
Cc1ccccc1C1CC(=O)Oc2ccc(O)cc21 (stereo unspecified) | i | nt | -3 | nt | nt | nt
COc1ccccc1Cc1nc2ccccc2nc1SCC(=O)N1CCN(c2ccccc2)CC1 | nt | nt | nt | 8 | nt | nt
CC(=O)Nc1ccc(NC(=O)CCCN2C(=O)C(c3ccccc3)Oc3cccnc32)cc1 (stereo unspecified) | nt | nt | nt | 19 | nt | nt
COc1ccc(-n2cc(-c3ccccc3)nc2SC)cc1 | 65* | ? | 47* | 25 | 56% | 4%
Cc1ccc2cc(CN(CC3CCCO3)S(=O)(=O)c3cccc4nsnc34)c(=O)[nH]c2c1 (stereo unspecified) | -6 | 7% | -4 | 15 | 9.3µM* | -1%
CCOC(=O)Cn1nnnc1CN(CCc1ccccc1)Cc1cc2cc(CC)ccc2[nH]c1=O | -7 | 25% | -5 | -3 | nt | ?
